Experimental data published in PubChem BioAssay AID1159580 (chemical genetic matrix, 2015).
About 2,000 (36%) of roughly 5,500 compounds were called active. Not shown: some 18% with an inconclusive outcome. No stated cut-off is given here; in the data, active means normalized growth mostly below about 0.91 (no sharp cut-off); inconclusive means no clear call, values can overlap the other calls; inactive means mostly above about 0.92. The list shows a part of the results.

Test: chemical genetic growth profiling, strain panel (AID 1159580);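 further: tested at 20 µM; growth read once vehicle control cultures reached saturation at 30 °C; 1 = growth at the plate median or of vehicle wells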
Settings: S. cerevisiae deletion strains, growth OD

Measured: normalized growth

CC(=O)Nc1cccc(O)c1
inactive: locus YAL013W, strain DEP1, stronger effect = lower value 1 | locus YAL021C, strain ccr4, stronger effect = lower value 1.01 | locus YAL026C, strain drs2, stronger effect = lower value 1.03 | locus YAL030W, strain snc1, stronger effect = lower value 1.01 | locus YBL061C, strain skt5, stronger effect = lower value 1.01 | locus YBR009C, strain hhf1, stronger effect = lower value 0.984 | locus YBR021W, strain FUR4, stronger effect = lower value 1.01 | locus YBR023C, strain chs3, stronger effect = lower value 1.03 | locus YBR171W, strain sec66, stronger effect = lower value 1.02 | locus YBR229C, strain ROT2, stronger effect = lower value 1.01 | locus YBR231C, strain swc5, stronger effect = lower value 1 | locus YBR279W, strain paf1, stronger effect = lower value 1.02 | locus YCL011C, strain gbp2, stronger effect = lower value 1.04 | locus YCL016C, strain dcc1, stronger effect = lower value 1.05 | locus YCL029C, strain bik1, stronger effect = lower value 0.993 | locus YCL061C, strain MRC1, stronger effect = lower value 1.01 | locus YCL069W, strain vba3, stronger effect = lower value 1.01 | locus YCR088W, strain abp1, stronger effect = lower value 1.02 | locus YDL005C, strain med2, stronger effect = lower value 1.02 | locus YDL035C, strain GPR1, stronger effect = lower value 0.992 | locus YDL040C, strain nat1, stronger effect = lower value 0.999 | locus YDL074C, strain BRE1, stronger effect = lower value 1.02 | locus YDL101C, strain DUN1, stronger effect = lower value 1.02 | locus YDL134C, strain PPH21, stronger effect = lower value 0.983 | locus YDL185W, strain tfp1, stronger effect = lower value 0.993 | locus YDL192W, strain arf1, stronger effect = lower value 1.01 | locus YDR001C, strain nth1, stronger effect = lower value 1.01 | locus YDR069C, strain doa4, stronger effect = lower value 1.03 | locus YDR101C, strain arx1, stronger effect = lower value 0.989 | locus YDR137W, strain rgp1, stronger effect = lower value 1.03 | locus YDR150W, strain NUM1, stronger effect = lower value 0.998 | locus YDR159W, strain sac3, stronger effect = lower value 0.954 | locus YDR162C, strain NBP2, stronger effect = lower value 0.999 | locus YDR195W, strain ref2 0.986 | locus YDR297W, strain sur2, stronger effect = lower value 0.998 | locus YDR318W, strain mcm21, stronger effect = lower value 1.01 | locus YDR334W, strain swr1, stronger effect = lower value 1.02 | locus YDR335W, strain msn5, stronger effect = lower value 1.01 | locus YDR388W, stronger effect = lower value 0.998 | locus YDR392W, strain spt3, stronger effect = lower value 0.99 | locus YDR502C, strain sam2, stronger effect = lower value 0.986 | locus YEL003W, strain gim4, stronger effect = lower value 1 | locus YEL037C, strain rad23, stronger effect = lower value 1 | locus YEL061C, strain CIN8 (second series), stronger effect = lower value 1 | locus YEL061C, strain CIN8, stronger effect = lower value 1.01 | locus YER015W, strain faa2, stronger effect = lower value 1.02 | locus YER016W, strain bim1, stronger effect = lower value 1.03 | locus YER110C, stronger effect = lower value 1 | locus YER111C, strain swi4, stronger effect = lower value 1.01 | locus YER155C, strain BEM2 (second series), stronger effect = lower value 0.999 | locus YER155C, strain BEM2, stronger effect = lower value 1.01 | locus YER167W, strain BCK2, stronger effect = lower value 1 | locus YFR010W, strain ubp6, stronger effect = lower value 0.994 | locus YGL078C, strain dbp3, stronger effect = lower value 0.994 | locus YGL086W, strain mad1, stronger effect = lower value 0.99 | locus YGL167C, strain pmr1, stronger effect = lower value 1.01 | locus YGL173C, strain kem1, stronger effect = lower value 0.987 | locus YGL227W, strain vid30, stronger effect = lower value 1.02 | locus YGL240W, strain doc1, stronger effect = lower value 0.977 | locus YGL248W, strain PDE1, stronger effect = lower value 1.02 | locus YGL253W, strain hxk2, stronger effect = lower value 1.04 | locus YGR078C, strain PAC10, stronger effect = lower value 1.01 | locus YGR135W, strain pre9, stronger effect = lower value 1.02 | locus YGR252W, strain gcn5, stronger effect = lower value 1 | locus YHR013C, strain ard1, stronger effect = lower value 1.04 | locus YHR027C, strain rpn1, stronger effect = lower value 1.01 | locus YHR030C, strain SLT2, stronger effect = lower value 1 | locus YHR079C, strain IRE1 (second series), stronger effect = lower value 0.997 | locus YHR094C, strain hxt1, stronger effect = lower value 0.997 | locus YHR129C, strain ARP1, stronger effect = lower value 1.01 | locus YHR142W, strain chs7, stronger effect = lower value 1.04 | locus YHR200W, strain rpn10, stronger effect = lower value 0.996 | locus YIL066C, strain RNR3, stronger effect = lower value 1 | locus YIL073C, strain SPO22, stronger effect = lower value 1.02 | locus YIL125W, strain kgd1, stronger effect = lower value 0.994 | locus YIR030C, strain dcg1, stronger effect = lower value 0.991 | locus YJL092W, strain hpr5, stronger effect = lower value 1.01 | locus YJL095W, strain BCK1 (second series), stronger effect = lower value 1.03 | locus YJL095W, strain BCK1, stronger effect = lower value 1.03 | locus YJL115W, strain asf1, stronger effect = lower value 1.02 | locus YJL129C, strain trk1, stronger effect = lower value 1.04 | locus YJL134W, strain LCB3, stronger effect = lower value 1.02 | locus YJL154C, strain vps35, stronger effect = lower value 1.01 | locus YJL164C, strain tpk1, stronger effect = lower value 1.03 | locus YJL166W, strain qcr8, stronger effect = lower value 0.982 | locus YJL168C, strain set2, stronger effect = lower value 1.02 | locus YJL187C, strain SWE1 (second series), stronger effect = lower value 1.02
